Vif inh: HIV Vif self-association inhibitors, primary screen, imaging, HEK293T, single point; HEK293T cells, Vif self-association by quenched fluorescence, 24 h; AID 602346, 2012; 340,000 compounds, 0.35% hits; inhibition, % at 7.49 µM; in the data active = inhibition above about 50%, passing the limit was not always enough; inconclusive = no clear call, values can overlap the other calls; inactive = below about 31%
MITF act: activators of MITF-driven TRPM1 promoter reporter, primary screen, cell-based, SK-MEL-5, luciferase, single point. SK-MEL-5 TRPM1-promoter luciferase, 24 h; % of positive control, neutral wells = 0. activation, % at 12.5 µM. 300,000 compounds, 0.75% hits;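 active = mean activation of at least 80% with every replicate also reaching 80%; inconclusive = mean reaches 80% but some replicate falls short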;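 note: 0% = neutral control wells and 100% = parthenolide positive control wells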
esBAF inh: Bmi1 luciferase reporter increase in mESCs, primary screen, esBAF inhibitor project, mouse ES cells, Bmi1 luciferase knock-in, single point; 24 h; 100% = twice the neutral-well signal; 350,000 compounds, 2% hits; reporter increase, % at 12.5 µM; in the data active = activation above about 40%; inconclusive = no clear call, values can overlap the other calls;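 note: 0% = median of the plate's neutral control wells and 100% = double that signal; a rise in the Bmi1 reporter signal indicates esBAF inhibition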
Glyco luc inh: increase of ERlucT glycosylation luciferase signal, primary screen, N-linked glycosylation inhibitor project, D54 ERlucT cells, luminescence, set 2. D54 ERlucT glycosylation luciferase reporter, 24 h; percent of 100 nM tunicamycin response. reporter increase, % at 12.5 µM. 360,000 compounds, 0.23% hits. AID 588692, 2011;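 active = mean luciferase reporter signal, scaled so untreated is 0 and the glycosylation-blocking control 100, at or above a set limit in every replicate; inconclusive = mean reaches the limit but not every replicate does; inactive = mean below the limit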;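 note: luciferase carries N-glycosylation sites so blocking glycosylation raises the light; 0% = median of neutral control wells and 100% = median of 100 nM tunicamycin wells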
PvdQ inh: P. aeruginosa PvdQ acylase inhibitors, primary screen, biochemical, fluorescence, plate reader and imaging, single point; PvdQ acylase [Pseudomonas aeruginosa LESB58]; purified PvdQ acylase; inhibition, % at 10 µM; 340,000 compounds, 0.063% hits; AID 488965, 2010; in the data active = inhibition above about 30%, passing the limit was not always enough; inconclusive = no clear call, values can overlap the other calls;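 note: 0% = vehicle neutral wells and 100% = reference inhibitor wells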
Wnt bcat act: Wnt/beta-catenin pathway activators, primary screen, cell-based, plate reader, single point; Wnt/beta-catenin reporter cell assay, activator; activation, % at 9.35 µM; 300,000 compounds, 1.2% hits; AID 743398, 2014; in the data active = activation above about 30%, passing the limit was not always enough; inconclusive = no clear call, values can overlap the other calls;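 note: 0% = neutral control wells and 100% = positive control wells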
Starred values were filed as active, the others as inactive; ? = inconclusive; · = no result given. Shown are actives, neighbours in structure and some others; about 2.9% of the full set was active somewhere.

SMILES	Vif inh	MITF act	esBAF inh	Glyco luc inh	PvdQ inh	Wnt bcat act
O=C(C[C@@H]1CC[C@@H]2[C@H](COC[C@@H](O)CN2CCC(F)(F)F)O1)NCC1CCCCC1	·	·	4.6	·	·	·
N#C/C(=C/c1cccs1)c1nc2ccccc2[nH]1	6.0	2.7	133.8*	-4.4	7.0	·
Cc1cccc(S(=O)(=O)N2C[C@@H](O)COC[C@@H]3O[C@H](CC(=O)N4CCN(C)CC4)CC[C@H]32)c1	·	·	-3.7	·	·	·
COc1cccc(CNC(=O)COC(=O)c2ccc(-c3ccc(O)cc3)cc2)c1	12.9	·	5.1	27.6*	·	-3.5
Cc1ccc2c(COC(=O)c3ccc(C)c(C)c3)cc(=O)oc2c1	-15.0	48.4	45.6*	-0.6	-2.3	-1.8
Cc1c(C(=O)Nc2nc3ccccc3[nH]2)oc2c(Cl)cccc12	1.3	5.5	48.8*	1.8	-9.8	-3.4
c1csc(-c2nc3ccccc3s2)c1	-1.3	78.8	47.0*	-3.5	5.2	12.5
COc1cc(/C=C2\CC/C(=C\c3cc(OC)c(O)c(OC)c3)C2=O)cc(OC)c1O	-17.1	-63.8	·	-1.3	12.4	11.2
COc1cccc(C(NC(C)=O)c2nc(-c3ccccc3C)cs2)c1 (stereo not drawn)	0.5	·	-7.4	45.0*	·	-0.7
Cc1cc(C)n(-c2nc(-c3ccccc3)cs2)n1	8.0	45.5	·	-1.8	-11.7	·
N#CCC(=O)N/N=C\c1ccccc1OC/C=C/c1ccccc1	4.4	22.1	63.8*	14.8	13.1	12.4
CCCCNC(=O)C1(C)CCCCN1C(=O)c1c(C)noc1C (stereo not drawn)	10.1	·	3.7	1.3	·	32.7*
C[C@@H]1CCCCO[C@H](CN(C)S(=O)(=O)c2ccccc2)[C@H](C)CN([C@H](C)CO)C(=O)c2cc(N(C)C)ccc2O1	·	·	3.6	·	·	·
CSc1cccc(NC(=O)c2[nH]c(C)c(C(C)=O)c2C)c1	-7.7	133.1*	64.6*	6.6	-10.5	19.0
CNC[C@@H]1Oc2c(NC(=O)c3cc(C)nn3C)cccc2C(=O)N([C@H](C)CO)C[C@@H]1C	·	·	-3.4	·	·	·
O=C(N/N=C/c1cccc([N+](=O)[O-])c1)c1cccc2cc[nH]c12	9.8	0.2	·	-3.2	9.3	-1.8
O=C(C[C@@H]1C[C@H]2c3cc(NC(=O)NC4CCCC4)ccc3O[C@H]2[C@H](CO)O1)NCc1ccc2c(c1)OCO2	·	·	5.7	·	·	·
CC(C)(C)c1ccc(C(=O)c2c[nH]c(C(=O)NCc3cccnc3)c2)cc1	-17.3	·	55.0*	-5.0	6.4	·
Cc1ccc2c(c1)N(C)/C(=C/c1cccc[n+]1C)S2	·	-8.4	-20.9	24.9	-3.9	-12.3
CCCCNc1c(-c2ccc(OC)c(Sc3ccc(OC)cc3)c2)nc2ccccn12	-0.7	-13.0	0.0	-5.8	-17.4	·
CCCN(C)C[C@@H]1OCc2cnnn2CCCC(=O)N([C@@H](C)CO)C[C@H]1C	·	·	-0.8	·	·	·
N#Cc1ccccc1NC(=O)CSC1=Nc2ccccc2C2CC=NN12 (stereo not drawn)	-5.5	-17.6	3.0	-2.3	-11.0	47.3*
Cc1cc(OCc2cc(C(=O)NC(C)c3c(C)nn(C)c3C)no2)cc(C)c1Cl (stereo not drawn)	-1.9	46.1	82.6*	-3.1	-4.0	1.1
O=C(Nc1ccc(-c2ccccc2)cc1)[C@@H]1[C@@H](CO)[C@@H]2Cn3c(cccc3=O)[C@H]1N2Cc1cncnc1	·	·	-1.5	·	·	·
CCC(=O)Nc1ccc2c(c1)C(=O)N(C)C[C@H](OC)[C@H](C)CN(Cc1ccccn1)[C@H](C)CO2	·	·	-4.0	·	·	·
SMILES	Vif inh	MITF act	esBAF inh	Glyco luc inh	PvdQ inh	Wnt bcat act
Fc1cccc(CSc2ccc(-c3ccco3)nn2)c1	-7.0	38.0	65.6*	-2.7	-6.9	30.3*
C[C@@H]1CN([C@@H](C)CO)C(=O)Cc2cc(NS(=O)(=O)c3cn(C)cn3)ccc2O[C@H]1CN(C)C(=O)Nc1ccccc1	·	·	-4.3	·	·	·
C/C=C/c1ccc([C@@H]2[C@@H](C#N)N(c3ncc(CC)s3)[C@@H]2CO)cc1	·	·	-0.5	·	·	·
C=CCNC(=O)c1cc2c(=O)n3ccccc3nc2s1	0.8	66.3	4.5	-1.3	4.5	35.8*
CSCCC(=O)Nc1ccc(C(C)=O)cc1	6.7	39.2	53.3*	0.1	-4.8	-0.6
NCC[C@@H]1CC[C@@H](NC(=O)NC2CCCCC2)[C@@H](CO)O1	·	·	3.6	·	·	·
O=C(COC(=O)c1c(F)cccc1Cl)NC1CCCC1	6.9	29.0	49.6*	0.1	1.2	3.3
C[C@H](CO)N1C[C@H](C)[C@H](CN(C)Cc2ccc(C(F)(F)F)cc2)OCCCC[C@H](C)Oc2ccc(NS(=O)(=O)c3ccc(F)cc3)cc2C1=O	·	·	-5.7	·	·	·
CCOc1ccc(CNc2ccc3c(c2)nc(C)n3C)cc1	9.4	24.9	·	4.7	-7.5	·
O=C(CC(=O)N/N=C\c1ccccc1[N+](=O)[O-])NCCc1ccccc1	-6.1	-6.0	-0.2	-1.2	-16.7	0.2
CCCc1nc(-c2ccc(-c3ccc(F)cc3)cc2)no1	-7.5	·	57.9*	-1.9	-7.0	·
CO[C@H]1CN(C)C(=O)c2ccc(NS(=O)(=O)c3ccc(Cl)cc3)cc2OC[C@H](C)N(C(=O)NC(C)C)C[C@@H]1C	·	·	0.6	·	·	·
O=C(Nc1ccccc1)[C@H]1[C@H](CO)[C@H]2Cn3c(cccc3=O)[C@H]2N1C(=O)C1CCC1	·	·	-1.1	·	·	·
O=C(NC(=S)Nc1cccnc1)c1cccs1	-4.2	18.7	9.9	-0.5	11.2	10.3
COCC(=O)Nc1ccc2c(c1)C(=O)N(C)[C@H]1CC[C@@H](CC(=O)NCCc3ccncc3)O[C@H]1CO2	·	·	-1.2	·	·	·
COc1ccc(CNC(=O)c2cc(C(C)=O)c[nH]2)cc1	3.1	2.2	-1.8	4.0	7.0	0.0
Cc1ccc(-c2nc3ccccc3c(=O)o2)cc1	-1.5	20.0	39.6	2.7	-1.6	3.5
O=C(CC(=O)c1ccccn1)c1ccccc1	7.8	54.5	·	-5.4	1.2	49.6*
COCCNC(=O)/C(C#N)=C/c1cc(C)n(-c2ccc(C)cc2)c1C	-5.5	43.0	·	-9.6	12.7	19.3
CC(C)(C)c1ccc(C(=O)NCc2cccnc2)cc1	-4.7	·	·	0.1	-6.7	-12.3
CCOc1ccc2c(c1)sc(=NC(=O)C1CC1)n2C	-4.9	5.9	59.9*	-1.3	-5.1	-1.3
CN(Cc1ccccc1)c1ncnc2ccc(Br)cc12	-19.4	-5.5	-10.3	-8.2	97.5*	·
Cc1ccc(O)c(CN(C)Cc2cc(C)ccc2O)c1	16.0	71.8	50.6*	-2.1	-8.9	24.9
CCn1c(NC(=S)Nc2ccccc2)nc2ccccc21	-2.9	·	1.0	0.1	-1.6	33.0*
C[C@@H]1CCCCO[C@@H](CN(C)C(=O)CCCN(C)C)[C@H](C)CN([C@@H](C)CO)C(=O)c2cc(NC(=O)c3ccncc3)ccc2O1	·	·	-4.4	·	·	·
CC1CC(C)CN(C(=O)c2cc3ccccc3o2)C1 (stereo not drawn)	·	43.8	58.3*	1.4	-9.5	4.6

Assay outcomes deposited in PubChem by Broad Institute.
